Screens from PubChem.
BAZ2B inh: inhibitors of human BAZ2B bromodomain; 4.4% of 360,000 active; AlphaScreen BAZ2B-H3K14Ac peptide displacement; Potency, µM (series often up to 114 µM), actives largely listed as inhibitors; also: nearly all actives have a fitted effect of over 60% in size
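Multi-concentration screen (max 110 uM) measuring displacement of acetylated histone H3 peptide from BAZ2B by AlphaScreen, using 50 nM protein, 50 nM peptide and 10 ug/mL streptavidin donor plus Ni-chelate acceptor beads.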
G9a block: inhibitors of human histone lysine methyltransferase G9a | G9a H3K9 monomethylation, AlphaScreen, 2 h | AID 504332 | 8.8% of 350,000 active | Potency, µM (series often up to 102 µM), most hits filed as inhibitors | Q96KQ7; also: nearly all actives have a fitted effect of over 75% in size
Target sequence (Q96KQ7 913-1193 limits assumed): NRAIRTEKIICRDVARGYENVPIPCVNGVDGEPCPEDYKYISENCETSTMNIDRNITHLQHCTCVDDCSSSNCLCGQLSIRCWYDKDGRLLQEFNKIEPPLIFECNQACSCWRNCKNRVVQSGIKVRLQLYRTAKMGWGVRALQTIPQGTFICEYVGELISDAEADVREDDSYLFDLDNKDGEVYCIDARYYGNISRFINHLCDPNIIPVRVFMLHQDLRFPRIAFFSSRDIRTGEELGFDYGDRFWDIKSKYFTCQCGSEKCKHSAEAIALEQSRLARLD
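G9a (20 nM) was preincubated 15 min with compound, then reacted 2 h at room temperature with 500 nM biotin-H3K9 peptide and 20 µM SAM. Monomethyl-H3K9 detected by AlphaScreen using anti-H3K9me1 antibody.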
PI5P4K alpha inh: PI5P4K alpha (human) kinase inhibition; PI5P4Kalpha enzyme, ADP-Glo luminescence, 60 min; stronger effect = lower value; max response, %; 1.2% of 330,000 active; AID 652105; active = max response of -50% or lower; inconclusive = between -30% and -50%; inactive = -30% or higher; also: value at the top dose of about 77 µM
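Compounds were pin-transferred onto PI5P4Kalpha and substrate in HEPES pH 7.4 buffer with EGTA, CHAPS and 5% DMSO. ATP (5 microM final) started the reaction, which ran 60 minutes at room temperature before ADP-Glo detection.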
PLK1 PBD inh: PLK1 (human) polo-box domain binding inhibition | P53350 | Plk1 PBD binding of FITC phosphopeptide, fluorescence polarization | Potency, µM, hits mostly inhibitors | 2.8% of 360,000 active | AID 720504; also: series mostly up to about 57 µM; nearly all actives have a fitted effect of over 65% in size
HP1b binding inh: HP1-beta chromodomain-methylated histone interaction inhibition; P83916; AlphaScreen HP1-beta / biotin-H3K9me3 peptide binding; Potency, µM (doses to about 114 µM), hits mostly inhibitors; 0.56% of 390,000 active; AID 540317; also: nearly all actives have a fitted effect of over 70% in size
Target sequence (P83916 whole entry, looked up): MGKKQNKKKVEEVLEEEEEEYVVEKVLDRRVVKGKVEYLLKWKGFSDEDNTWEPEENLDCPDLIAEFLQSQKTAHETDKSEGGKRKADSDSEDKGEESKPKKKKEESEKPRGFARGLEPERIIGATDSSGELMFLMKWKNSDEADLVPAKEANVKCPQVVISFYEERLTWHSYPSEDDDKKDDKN
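Compound inhibition of the preformed complex between 50 nM HP1-beta and 50 nM biotinylated H3K9me3 peptide was read by AlphaScreen. Buffer was PBS pH 7.4 with 0.01% Tween-20. Incubations ran 30 min at room temperature, with 10 ug/mL donor/acceptor beads.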
JMJD2A Tudor inh: inhibitors of human JMJD2A Tudor domain | 4.4% of 390,000 active | AID 504339 | Potency, µM (doses to about 114 µM), actives largely listed as inhibitors | AlphaScreen JMJD2A-Tudor / H3K4me3 peptide binding | O75164; also: nearly all actives have a fitted effect of over 50% in size
Numbers stand for hits; i = inactive; ? = inconclusive; nt = no result shown; [ ] = dose if it differs, or a comment. The list is not random: actives were taken first. Their share in the collection is about 12%. Unless noted, calls follow the shape of the dose curve; as a rule, active = well fitted curve in the direction sought with a large enough effect; inconclusive = small, poorly fitted or top-dose-only effect, or another doubt; inactive = no such curve, though single readings can be large; an effect the other way counts as inactive or inconclusive.

SMILES	BAZ2B inh	G9a block	PI5P4K alpha inh	PLK1 PBD inh	HP1b binding inh	JMJD2A Tudor inh
CCOc1cc2nc(-c3ccc(OC)c(OC)c3)nc(N3CC(C)OC(C)C3)c2cc1OC (configuration not stated)	i	nt	nt	nt	nt	nt
CCN(CC)C1=CC2=CC(=C(C#N)C#N)CCC2CC1 (configuration not stated)	i	i	i	i	i	i
CC(C)(C)c1ccc(-c2nnc3sc(-c4ccncc4)nn23)cc1	i	2.5µM	nt	?	i	i
CC(=O)C1=C(c2ccccc2)NC(=S)NC1c1ccc(O)c(O)c1 (configuration not stated)	?	8.9µM	i	i	i	i
COC(=O)C(Cc1cncn1COCc1ccccc1)NC(=O)OC(C)(C)C (configuration not stated)	79µM	28µM	nt	i	i	?
CC1=C(C(=O)Nc2ccccc2)C(c2ccco2)C(C#N)=C(SCC(=O)Nc2cccc(C)c2C)N1 (configuration not stated)	i	?	nt	i	i	i
Cc1cccc(C(=O)OCC(=O)Nc2c(C)nn(-c3ccccc3)c2C)c1O	i	i	i	i	i	i
O=C(O)C1=C[C@@H](c2ccc(C(F)(F)F)cc2)C[C@@H](OCCCCO)O1	nt	nt	i	i	i	i
COCCn1c(C)cc(C(=O)COC(=O)C23CC4CC(CC(O)(C4)C2)C3)c1C	?	?	nt	i	i	i
Cc1ccc(/C=C2\SC(=S)N(CCCC(=O)Nc3ccccc3C(=O)O)C2=O)cc1	i	i	i	19µM	?	?
Cc1ccc(C(=O)Nc2scc(-c3ccccc3)c2C(=O)O)cc1	nt	nt	i	i	i	i
CCOc1ccccc1Nc1nnc(SCC(=O)Nc2cccc(S(=O)(=O)NC3=NCCCCC3)c2)s1	i	40µM	i	i	i	i
Cc1ccc(Cl)cc1NC(=O)N1CCC(CN2CCCCCC2)CC1	i	i	nt	nt	i	i
CC1(c2ccccc2Cl)NC(=O)N(CC(=O)Nc2ccc(N3CCCCC3)cc2)C1=O (configuration not stated)	35µM	14µM	i	i	i	?
Cc1nc2nc(C)n(CCN3CCOCC3)c(=O)c2c(-c2cccc([N+](=O)[O-])c2)c1C(=O)CCCCCCCCCCN1CCC(c2ccccc2)(c2ccccc2)CC1	nt	nt	i	i	40µM	25µM
C=CCOc1cccc(C2/C(=C(/O)c3ccc(Cl)cc3)C(=O)C(=O)N2CCN2CCOCC2)c1 (configuration not stated)	i	18µM	i	i	?	i
Cc1nn(-c2ccc(N3CCCC3)nn2)c(C)c1CCC(=O)Nc1ccc(F)cc1F	i	i	nt	nt	i	i
CCC(C(=O)Nc1ccc(C)c(C)c1)n1c(=O)c(C(F)(F)F)nc2ccccc21 (configuration not stated)	i	i	nt	nt	i	i
O=C(NCCCOc1cccc(CN2CCCCC2)c1)c1ccc(Cl)c(Cl)c1	?	10µM	i	i	?	3.5µM
CCCC(CCC)c1nc2ccncc2[nH]1	?	50µM	i	i	?	?
COC(=O)c1ccc2c(c1)C(C)(C)C(/C=C/c1ccc(O)cc1)=[N+]2C	28µM	7.1µM	nt	i	?	50µM
COc1ccc(Br)c2oc(SC)cc(=O)c12	?	39.8µM	i	i	i	i
Cc1cc(N2CCN(C(=O)c3[nH]c(C(F)(F)F)nc3-c3ccccc3)CC2)c2ccccc2n1	nt	nt	i	i	nt	nt
CC(=O)N(c1ccc2oc(=O)sc2c1)S(=O)(=O)c1cccc2cccnc12	i	22µM	i	i	i	i
COc1cc(OC)c(C(=O)c2ccccc2[N+](=O)[O-])c(OC)c1	nt	nt	i	i	nt	nt
SMILES	BAZ2B inh	G9a block	PI5P4K alpha inh	PLK1 PBD inh	HP1b binding inh	JMJD2A Tudor inh
COCCS(=O)(=O)N(Cc1ccc(Br)cc1)[C@@H](C)C(=O)OC	nt	nt	i	i	i	i
CC(C)n1c(=S)[nH]c2cc(Cl)ccc21	?	10µM	i	?	i	?
CCCS(=O)(=O)NC(=O)C1(C)CCCN(C(=O)C2(c3ccc(Cl)cc3)CCCC2)C1 (configuration not stated)	nt	nt	i	i	nt	nt
O=c1c(-c2ccccc2)nc2cncnc2n1Cc1ccccc1	nt	i[0.501 µM]	nt	nt	nt	nt
Cc1cc(-c2cccnc2)c(C#N)c(SCc2cccc(F)c2)n1	i	40µM	nt	i	i	i
COc1cccc(-c2nn(-c3ccccc3)cc2C(=O)NCC(=O)O)c1	i	50.1µM	i	i	i	i
O=C(CN1CCOCC1)N/N=C/c1c(O)ccc2ccccc12	44.7µM	i	i	i	i	i
COc1cc(C(=O)N2CCNC(=O)C2CC(=O)Nc2ccc(C)c(C)c2)cc(OC)c1OC (configuration not stated)	i	i	nt	nt	i	i
S=C(c1ccc(-c2ccc(Cl)cc2Cl)o1)N1CCCCC1	22µM	?	i	i	i	?
COc1ccc(NS(=O)(=O)c2cccc3ccccc23)cc1	nt	nt	i	i	i	i
Cc1ccc(NS(=O)(=O)c2c(C)[nH]c(=O)[nH]c2=O)c(C)c1	i	i	i	i	i	i
C/C(=N\NC(=O)c1ccccn1)c1ccc(Cl)cc1	?	nt	i	i	i	i
O=C(O)c1cccc(C(=O)O)n1	i	?	nt	nt	nt	nt
O=C(CNCC1CCCO1)N1CCN(S(=O)(=O)c2ccc3ccccc3c2)CC1 (configuration not stated)	56µM	?	i	i	i	7.9µM
CCc1nnc(SCc2ccc(F)cc2Cl)c2cc3sccc3n12	i	i	nt	nt	i	i
O=[N+]([O-])c1c(NCCCO)cc(SCc2ccco2)c2nonc12	?	8.9µM	i	?	i	i
COCc1cccc(C2=CC(=O)C[C@H](c3ccc(F)cc3)C2)c1	i	i[0.501 µM]	i	29.9µM	i	i
O=[N+]([O-])c1ccc(N=Nc2ccc(O)c3ccccc23)cc1	nt	nt	-66	i	7.9µM	3.2µM
Cc1csc(NC(=O)CN2C(=O)c3ccccc3S2(=O)=O)n1	i	i	i	i	i	i
COc1ccc(CC(C)CC(=O)Nc2ccc(OC)cc2)cc1 (configuration not stated)	i	i	i	i	i	i
CCN(C(=O)c1cn(C)c(=O)c2ccccc12)c1ccccc1F	i	i	i	i	i	i
Cc1ccccc1N=Nc1ccc(O)c2ncccc12	7.9µM	?	i	i	?	?
Cc1ccccc1COC(=O)c1cc([N+](=O)[O-])ccc1N1CCOCC1	i	?	i	i	i	?
C#CCOCCOCCOCCNc1nc(N2CCN(C(=O)[C@H](CCCCN)n3cc([C@@H](N)CC(C)C)nn3)CC2)nc(N2CCN(C(=O)[C@H](Cc3cc4ccccc4[nH]3)n3cc([C@@H](N)Cc4ccc(O)cc4)nn3)CC2)n1	i	i	i	i	i	17.8µM
